In all, about 48,000 compounds went through this assay and about 13,000 (27%) showed an effect of 50% or more. Some of the results follow.
Each molecule was assayed on Wolbachia pipientis (assay: Anti-Wolbachia Cell-Based Screen). Conditions: 5 µM.
Type: functional
Set-up: scale not given: in the data most compounds retested in dose-response had high values

Going from `CC(C)c1noc([C@@H]2Cc3[nH]cnc3CN2C(=O)Nc2ccccc2)n1` to `CN(CCc1ccccc1)Cc1cc(C(=O)N2CCN(C)C(=O)C2)no1`, the “Percent Effect” value rises from 2.136% to 103.8%.

Compared with `NC(=O)CCn1ccc(NC(=O)C2(c3ccc(F)cc3)CCC2)n1`, `Cc1nn(C(C)C)c(C)c1NC(=O)c1ccc(F)cc1` is higher in “Percent Effect” value: -29.44% for the first, -6.824% for the second.

Going from `COc1ccc(N(Cc2ccco2)C(=O)COC(C)C)cc1F` to `CC(C)Oc1ncnc2c1CCN(Cc1ccco1)CC2.O=C(O)C(F)(F)F`, the “Percent Effect” value rises from -7.109% to 2.851%.

Going from `Oc1cc(CCC2CCCCN2)cc(-c2cccnc2)c1` (stereo not given) to `Oc1cc(CCC2CCCCN2)cc(-c2ccncc2)c1` (stereo not given), the “Percent Effect” value rises from 13.71% to 23.52%.

Compared with `CS(=O)(=O)c1ccc(-c2cc(O)cc(CCC3CCCCN3)c2)cc1` (stereo not given), `O=c1cc(-c2cc(O)cc(CCC3CCCCN3)c2)cc[nH]1` (stereo not given) is higher in “Percent Effect” value: -20.81% for the first, 29.58% for the second.

First: COc1ccc(CCC2CCCCN2)cc1OC (stereo not given)
Second: COc1cccc(CCC2CCCCN2)c1 (stereo not given)
The “Percent Effect” value of the first is higher: 89.4% for the first, 69.8% for the second.

Compared with `COc1ccc(CCC2CCCCN2)cc1.Cl` (stereo not given), `COc1cccc(CCC2CCCN(C(C)=O)C2)c1` (stereo not given) is lower in “Percent Effect” value: 100.4% for the first, -117.1% for the second.

Compared with `COc1ccc(CCNC(=O)NC2CCCC2)cc1OC`, `Cn1ncc2c(NCCOCc3ccccc3)nc(C3CCCC3)nc21` is higher in “Percent Effect” value: 1.175% for the first, 18.15% for the second.

Going from `O=C(NCc1ccncc1)N1CCSCC1CCO` (stereo not given) to `COCC(=O)NCc1cc(=O)n2c(n1)CN(Cc1ccncc1)CCC2`, the “Percent Effect” value rises from -7.144% to 99.24%.

Compared with `CSc1ccc(-c2nc(CN3CCC(CN)C3)c(C)o2)cc1` (stereo not given), `Cc1ccc(CN2CCc3ncnc(-c4ccc(F)cc4)c3CC2)o1.O=C(O)C(F)(F)F` is higher in “Percent Effect” value: -1.027% for the first, -0.3748% for the second.

Compared with `CCc1noc(C)c1C(=O)N1CCN(c2nc(C)cc(OC)n2)CC1`, `COc1cc(C)nc(N2CCN(C(C)c3nc(C)no3)CC2)n1` (stereo not given) is lower in “Percent Effect” value: -4.975% for the first, -6.748% for the second.

First: Cc1cc(C(F)(F)F)cc(N2CCC3(CCC(=O)N(CCO)C3)CC2)n1
Second: CCCc1nc(C)cc(N2CCC3(CCC(=O)N(CC(N)=O)C3)CC2)n1
The “Percent Effect” value of the first is higher: 8.685% for the first, 1.453% for the second.

Compared with `CC1(C)CN(CC(F)(F)F)CCN1CC(N)=O`, `Cc1cc(C(F)(F)F)nc(C2(C)CCCN2CC(N)=O)n1` (stereo not given) is higher in “Percent Effect” value: 0.007489% for the first, 81.01% for the second.

First: CCc1nnc2n1CCN(c1nc(C)cc(N(C)C)n1)C2
Second: Cc1cc(N(C)C)nc(C2(C)CCCN2CC(N)=O)n1 (stereo not given)
The “Percent Effect” value of the first is lower: 1.842% for the first, 87.15% for the second.

First: CS(=O)(=O)NC1CCN(C(=O)COCc2ccccc2)CC1
Second: CCOC(=O)C1CCN(C(=O)CN2CCCC2Cc2ccccc2)CC1 (stereo not given)
The “Percent Effect” value of the first is lower: -3.192% for the first, -0.766% for the second.

Going from `Cc1cc(C2CCCN2c2ncc(C(N)=O)cc2Cl)no1` (stereo not given) to `Cc1cnc(NC(=O)c2ccc(C3CCCN3CC(C)C)s2)s1` (stereo not given), the “Percent Effect” value rises from -5.991% to -4.424%.

Going from `Cc1nncn1CCNC(=O)C(C)(C)c1cccc(C(F)(F)F)c1` to `Cc1ccc(C(F)(F)F)cc1NCC(=O)Nc1c(C)nn(C)c1C`, the “Percent Effect” value rises from 2.023% to 5.729%.

Compared with `CC(C)CN1CCC(C(=O)Nc2cc(C(F)(F)F)c[nH]c2=O)CC1`, `O=C(Nc1cc(C(F)(F)F)c[nH]c1=O)C1CCNCC1` is higher in “Percent Effect” value: -2.2% for the first, 76.16% for the second.

Compared with `CN(CC(=O)Nc1cc(C(F)(F)F)c[nH]c1=O)Cc1ccccc1`, `CC(=O)N(C)CC(=O)Nc1cc(C(F)(F)F)c[nH]c1=O` is higher in “Percent Effect” value: -11.84% for the first, -5.133% for the second.

Compared with `Cc1ccc(C(F)(F)F)cc1NC(=O)C1CCCN1` (stereo not given), `Cl.O=C(Nc1cc(C(F)(F)F)c[nH]c1=O)C1CCCCN1` (stereo not given) is higher in “Percent Effect” value: 84.86% for the first, 99.37% for the second.

Compared with `O=C(NCc1ccccn1)Nc1cc(C(F)(F)F)c[nH]c1=O`, `O=C(Nc1cc(C(F)(F)F)c[nH]c1=O)C1CCCO1` (stereo not given) is higher in “Percent Effect” value: 4.379% for the first, 93.32% for the second.

First: O=C(Nc1cc(C(F)(F)F)c[nH]c1=O)C1CCCNC1 (stereo not given)
Second: Cc1ccc(C(=O)O)cc1NC(=O)C1CC=CC1
The “Percent Effect” value of the first is higher: 107.9% for the first, -2.837% for the second.

Compared with `COc1cccc(C(=O)N2CCc3ncnc(C)c3CC2)c1`, `Cc1ccc(CN2CCc3ncnc(-c4ccoc4)c3CC2)o1.O=C(O)C(F)(F)F` is higher in “Percent Effect” value: -6.547% for the first, 105.9% for the second.

Compared with `CN1CC[C@H]2CN(C(=O)c3csc(Cc4ccccc4)n3)C[C@H]21`, `CN(CCc1ccccc1)Cc1cc(C(=O)N2CCSCC2)no1` is lower in “Percent Effect” value: 0.1576% for the first, -17.09% for the second.

First: Cc1nn(C)cc1C(C)Nc1ncnc2sccc12 (stereo not given)
Second: Cc1ccc(C)c(NC(=O)C(C)N2CCCN(c3nccs3)CC2)c1 (stereo not given)
The “Percent Effect” value of the first is lower: -14.94% for the first, 18.26% for the second.

First: c1n[nH]cc1CCCN1CCC(OC2CCCCC2)CC1
Second: CC1CCC(NCCCN2CCOCC2)CC1 (stereo not given)
The “Percent Effect” value of the first is higher: 7.391% for the first, -18.43% for the second.

Going from `Cc1ccc(NC(=O)NCCCc2n[nH]c(N)c2C#N)cc1` to `CCc1c(C(=O)NCC(=O)OCC2CC2)cnn1-c1ccc(C)cc1`, the “Percent Effect” value falls from 1.349% to -8.085%.

First: Cc1nn(C)c(C)c1NC(=O)CCn1ncc2c(C)cccc21
Second: Cc1cc(C)c(C)c(OCCCNC(=O)NC(C)c2nncn2C)c1 (stereo not given)
The “Percent Effect” value of the first is lower: -5.64% for the first, 4.914% for the second.

First: Cc1ccc(CN2CCCn3c(nc(Cn4cncn4)cc3=O)C2)s1
Second: O=c1cc(Cn2cncn2)nc2n1CCCN(Cc1ccco1)C2
The “Percent Effect” value of the first is higher: -3.936% for the first, -4.032% for the second.

Going from `O=C(CC1CC1)NCc1cc(=O)n2c(n1)CN(Cc1ccoc1)CCC2` to `COCC(=O)NCc1cc(=O)n2c(n1)CN(Cc1ccoc1)CCC2`, the “Percent Effect” value rises from 68.76% to 84.57%.

Going from `CN(C)C(=O)NCc1cc(=O)n2c(n1)CN(Cc1ccoc1)CCC2.O=C(O)C(F)(F)F` to `Cc1oncc1C(=O)NCc1cc(=O)n2c(n1)CN(C)CCC2.O=C(O)C(F)(F)F`, the “Percent Effect” value falls from 87.23% to -6.613%.

Compared with `Cc1ccc(CN2CCCn3c(nc(CN4CCCC4)cc3=O)C2)s1.O=C(O)C(F)(F)F.O=C(O)C(F)(F)F`, `O=c1cc(CN2CCCC2)nc2n1CCCN(Cc1ccco1)C2` is higher in “Percent Effect” value: -4.249% for the first, 15.57% for the second.

First: O=c1cc(Cn2ccnc2)nc2n1CCCN(Cc1ccsc1)C2
Second: O=c1cc(CN2CCCC2)nc2n1CCCN(Cc1ccsc1)C2
The “Percent Effect” value of the first is higher: 9.464% for the first, 8.942% for the second.

First: Cc1nc(CC(=O)NCCNc2nccc(C(F)(F)F)n2)cs1
Second: Cc1cc(C)n(C2CCCN(C(=O)Cc3csc(C)n3)C2)n1 (stereo not given)
The “Percent Effect” value of the first is lower: -6.146% for the first, 1.332% for the second.

First: COCC(=O)NCc1cc(=O)n2c(n1)CN(Cc1ccco1)CCC2
Second: CN(C)Cc1cc(=O)n2c(n1)CN(Cc1ccco1)CCC2
The “Percent Effect” value of the first is higher: 106.6% for the first, 2.843% for the second.

Compared with `O=c1cc(CN2CCCC2)nc2n1CCCN(Cc1ccoc1)C2`, `CC(C)Oc1ncnc2c1CCN(Cc1ccoc1)CC2.O=C(O)C(F)(F)F` is lower in “Percent Effect” value: 85.96% for the first, 3.383% for the second.

First: O=C1NC(c2ccccc2)=N[C@@]12CC[C@@H]1CN(S(=O)(=O)C3CC3)C[C@@H]12
Second: CCOC(=O)C1CCN(C(=O)CN2CCCC2c2ccccc2C)CC1 (stereo not given)
The “Percent Effect” value of the first is higher: 2.973% for the first, -25.1% for the second.

Compared with `CCC(CO)N(Cc1cccc(O)c1)Cc1ccccc1C` (stereo not given), `CN(C)Cc1ccccc1NC(=O)c1ccc(C#N)cc1` is higher in “Percent Effect” value: -1.955% for the first, 4.666% for the second.

Compared with `N#Cc1cc(NC(=O)C2CC=CC2)ccc1N1CCC(O)CC1`, `CCOC1CCN(C(=O)c2ccc(-n3ncc(C#N)c3N)cc2)CC1` is lower in “Percent Effect” value: -4.254% for the first, -10.17% for the second.

Compared with `CNC(=O)[C@@H](C1CCCCC1)N1CCC[C@H]1C(=O)NC1CC1`, `O=C(NCCSCc1cccs1)C1CCCN(C(=O)N2CCCC2)C1` (stereo not given) is lower in “Percent Effect” value: 10.77% for the first, -5.994% for the second.

Going from `N#Cc1ccccc1CNC(C(=O)N1CCOCC1)c1ccccc1` (stereo not given) to `N#Cc1ccccc1NC(=O)c1ccc2c(c1)OCO2`, the “Percent Effect” value rises from -7.429% to 136.5%.

Going from `CCOC(=O)C1CCN(C(=O)c2cnn(-c3ccc(C)cc3)c2N)CC1` to `CCOC(=O)C1CCN(C(=O)c2cnn(-c3ccccc3F)c2N)CC1`, the “Percent Effect” value rises from 105.1% to 125.9%.

Compared with `CCc1noc(CN(C)CCC(=O)Nc2ccccc2C#N)n1`, `CN1CCCN(C(=O)c2cc(CN(C)CCc3ccccc3)on2)CC1` is lower in “Percent Effect” value: 9.134% for the first, -31.64% for the second.

Going from `CC(C)(O)CSCCNCc1ccc(Cl)c2cccnc12` to `c1ccc(-c2cnc(CNCC3CCCN3c3cccnn3)o2)cc1` (stereo not given), the “Percent Effect” value falls from 7.695% to -6.959%.

First: C1CCC(NCCN2CCOCC2)C1
Second: C1CN(CCN2CCOCC2)CCN1
The “Percent Effect” value of the first is lower: -5.882% for the first, 96.42% for the second.

First: Cc1cc(C)n(CC2CCCN2C(=O)CCc2cscn2)n1 (stereo not given)
Second: Cc1cc(C)n(C2CCCN(C(=O)CCc3nccs3)C2)n1 (stereo not given)
The “Percent Effect” value of the first is lower: -3.871% for the first, 95.16% for the second.

First: CCC(C)(NC(=O)CCN1CCOC1=O)C(=O)OC (stereo not given)
Second: COCCN1CCN(Cc2nccs2)[C@H]2CS(=O)(=O)C[C@H]21
The “Percent Effect” value of the first is higher: -2.045% for the first, -12.76% for the second.

Going from `O=C(CCc1cnn(-c2ccccc2)c1)N1CCCC(n2cccn2)C1` (stereo not given) to `O=C(CCc1nccs1)N1CCCC(n2cccn2)C1` (stereo not given), the “Percent Effect” value rises from -6.718% to 73.36%.

Compared with `Cc1cc(C)n(C2CCCN(C(=O)CN(C)c3cnccn3)C2)n1` (stereo not given), `Cc1cnn(C2CCCN(C(=O)CCc3nccs3)C2)c1` (stereo not given) is higher in “Percent Effect” value: -4.644% for the first, -0.76% for the second.

First: COc1c(C2CCCN2CCOc2ccccc2C#N)c(C)nn1C (stereo not given)
Second: COCCN1CCCC1c1nccnc1Nc1nc(C)cs1 (stereo not given)
The “Percent Effect” value of the first is lower: -6.58% for the first, -1.129% for the second.

Compared with `COCCN1CCCC1c1nccnc1Nc1nccs1` (stereo not given), `COCCN1CCCC1c1nccnc1Nc1ncc(C)s1` (stereo not given) is higher in “Percent Effect” value: 95.24% for the first, 100% for the second.

First: O=C(CN1CCN(c2ncnc3c2CCNCC3)CC1)N1CCCCC1
Second: Cn1cnc2c1C(C(=O)N1CCCC1)N(S(C)(=O)=O)CC2 (stereo not given)
The “Percent Effect” value of the first is lower: -2.249% for the first, 3.413% for the second.

For `Cc1ccc(CN2CCc3ncnc(-c4ccncc4)c3CC2)o1.O=C(O)C(F)(F)F.O=C(O)C(F)(F)F`, the “Percent Effect” value was 96.83%.

— ChEMBL document CHEMBL3988442, “University of Dundee, Small-Polar-MMV Screening Library” (2021)
